The list is not random: actives were taken first. Their share in the collection is about 2.5%.
D2 PAM-1 – human D2 receptor positive allosteric modulation; P14416; DiscoveRx D2 beta-arrestin cells, luminescence, 90 min; 100% = 57 uM dopamine signal; potentiation, % (concentration not given with the values); 0.23% of 360,000 active; AID 624464; in the data active = potentiation above about 50%; inconclusive = mostly about 30% to 49%
Target sequence (P14416 whole entry, looked up): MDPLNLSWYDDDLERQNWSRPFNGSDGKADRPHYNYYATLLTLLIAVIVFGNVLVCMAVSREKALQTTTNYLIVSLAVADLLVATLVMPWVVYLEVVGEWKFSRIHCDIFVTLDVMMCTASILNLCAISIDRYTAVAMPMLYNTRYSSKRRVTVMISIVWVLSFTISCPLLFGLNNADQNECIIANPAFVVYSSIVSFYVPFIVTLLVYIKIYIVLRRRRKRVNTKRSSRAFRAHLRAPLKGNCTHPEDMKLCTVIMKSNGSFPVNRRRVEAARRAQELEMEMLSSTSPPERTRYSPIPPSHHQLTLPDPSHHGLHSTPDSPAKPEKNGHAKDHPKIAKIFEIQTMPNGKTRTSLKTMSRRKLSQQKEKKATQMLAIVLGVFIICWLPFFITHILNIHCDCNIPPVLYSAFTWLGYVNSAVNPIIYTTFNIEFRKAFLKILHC
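PathHunter D2 cells, attached overnight at 37 deg C, received compound in DMSO plus dopamine at EC20 (50 nM final) for 90 min at 37 deg C. Beta-arrestin recruitment was read as luminescence after 1 h with detection reagent at ambient temperature.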
D2 antag – antagonizes the human D2 dopamine receptor | AID 485344 | inhibition, % at 10 µM | P14416 | HEK293 TREx D2 cells, calcium flux, dopamine EC80 | 2% of 340,000 active; in the data active = inhibition above about 30%; inactive = below that, where a call was filed
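Compounds are added to dye-loaded, induced HEK293 T-REx cells coupled to calcium release via D2; after a 3 min kinetic read an EC80 dopamine stimulus is given and fluorescence is recorded for 3 more min.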
D2 ag-1 – activates the human D2 dopamine receptor; HEK293 T-REx D2 cells, calcium flux agonist mode; activation, % at 2 µM; 0.53% of 340,000 active;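 active = activation over 3 SD above normal in the single-dose calcium agonist read, cut at about 30% in these data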
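HEK293 Trex D2 cells, tetracycline-induced, o/n 30 C 5% CO2; no-wash Ca dye, RT 30–90 min; 10-cycle baseline, 23 nl cpd added, kinetic Ca read 180 s; agonist hits = positive Ca response.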
Anesthetic bind – binds horse apoferritin like a general anesthetic. 0.074% of 350,000 active. Potency, µM (highest dose often 77.5 µM), most hits filed as inhibitors. apoferritin/1-aminoanthracene competitive binding, fluorescence; active = well fitted inhibition curve with a large enough effect; inconclusive = small, poorly fitted or top-dose-only effect; inactive = no such curve, though single readings can be large or run the other way; note: nearly all actives have a fitted effect of over 20% in size
Target sequence (P02791 2-175 limits assumed): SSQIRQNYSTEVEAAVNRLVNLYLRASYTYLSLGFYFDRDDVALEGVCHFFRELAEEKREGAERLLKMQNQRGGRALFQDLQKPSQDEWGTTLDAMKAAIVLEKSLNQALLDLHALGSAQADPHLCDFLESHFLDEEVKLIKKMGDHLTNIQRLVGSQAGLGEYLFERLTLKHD
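Apoferritin-based anesthetic binding model; compound displacement of fluorescent 1-AMA measured as endpoint fluorescence after 10 minutes at room temperature, scaled to free-ligand and complex controls.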
D2 PAM-2 – D2 dopamine receptor (human) potentiation; AID 485347; 0.34% of 340,000 active; potentiation, % at 10 µM; HEK293 T-REx D2, calcium flux, EC20 dopamine potentiation;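 active = potentiation over 3 SD above the plate norm, cut at about 30% in these data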
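Potentiation of an EC20 dopamine calcium response is measured in a force-coupled, tetracycline-inducible Hek293 Trex D2 line. Compound-only kinetic reads over 180 s flag agonists before dopamine addition.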
D2 ag-2 – activates the human D2 dopamine receptor | DiscoveRx PathHunter D2 beta-arrestin, luminescence, 90 min; 100% = 57 uM dopamine signal | P14416 | 0.084% of 360,000 active | activation, % (test concentration not listed); in the data active = activation above about 40%; inconclusive = between about 15% and that limit
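DiscoveRx PathHunter D2 beta-arrestin cells (2,100/well) attached overnight, then compound-stimulated 90 min at 37 C in HBSS/10 mM HEPES/0.1% Tween-20 buffer; beta-galactosidase complementation read by luminescence after 1 h at ambient temperature. Dopamine 57 uM final (EC100) as control.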
Hits are given with their value; - = inactive; ? = inconclusive; . = not tested or not shown; ! = repeats disagree.

SMILES	D2 PAM-1	D2 antag	D2 ag-1	Anesthetic bind	D2 PAM-2	D2 ag-2
CCN1C(=O)/C(=C\C=C\c2ccccc2[N+](=O)[O-])SC1=S	-	-	-	-	-	-
CN(Cc1cccc(F)c1)C(=O)c1cc(=O)[nH]c2ccccc12	-	.	.	-	.	-
COC(=O)c1[nH]c2ccccc2c1NC(=O)C(C)N1CCOCC1 (configuration not stated)	-	.	.	-	-	-
Cn1nc(-c2ccc3c(c2)OCCO3)c2ccccc2c1=O	-	-	-	-	-	-
CN(C)c1ncnc2c1ncn2[C@H]1CN(CCN2CCOCC2)C[C@@H](CO)O1	-	.	.	.	.	-
COc1cc(/C=C2\SC(=Nc3ccc(O)cc3)NC2=O)cc(OC)c1O	-	-	47	-	-	-
Cc1ccccc1NC(=S)NC1CC2CCC(C1)N2Cc1ccco1 (configuration not stated)	-	39	-	-	-	-
Cc1cccc(-n2c(SCc3nc(-c4ccccc4C)no3)nnc2-c2ccccc2)c1	.	.	-	-	-	.
O=C(CC(C(=O)O)c1ccccc1)c1cccs1 (configuration not stated)	-	-	-	-	-	-
Clc1cccc(/C=N/Nc2nnc(Cl)c3ccccc23)c1	-	.	.	?	.	-
Nc1c(C(=O)CSc2nncn2-c2ccccc2)c(=O)[nH]c(=O)n1C1CC1	-	-	-	.	-	-
COc1cccc(OC)c1OCCCCN1CCC(Cc2ccccc2)CC1	-	76	-	-	-	-
CC(C)CCNc1nc(N)c([N+](=O)[O-])c(NCC2CCCO2)n1 (configuration not stated)	-	-	32	-	-	-
Cc1nn(-c2ccccc2)c(C)c1/C=N/NC(=O)c1cc(-c2ccc(Cl)s2)[nH]n1	-	-	-	?	-	-
OCCN1CCN(C2Cc3cc(Cl)ccc3Sc3ccc(Cl)cc32)CC1 (configuration not stated) (tested in a mixture with another compound)	-	.	.	-	.	-
Cc1c(NC(=O)c2cccc(NC(=O)Cc3ccc(Cl)cc3)c2)c(=O)n(-c2ccccc2)n1C	-	33	-	.	-	-
Cc1cc(C)n(-c2ccc(C(=O)N3CCc4ccccc43)cc2)n1	-	-	-	-	-	-
Cc1cccc(N2C(=O)c3cccc4c(N)ccc(c34)C2=O)c1	-	-	116.8	-	-	-
COc1cc2nc(C(C)(C)C)oc(=O)c2cc1OC	-	-	-	-	-	-
O=C1c2oc3ccc(F)cc3c(=O)c2C(c2cccc([N+](=O)[O-])c2)N1CCCN1CCOCC1 (configuration not stated)	.	.	-	-	-	.
CC(=O)OC1C([N+]2(C)CCCCC2)C[C@H]2C3CC[C@H]4C[C@H](OC(C)=O)C([N+]5(C)CCCCC5)CC4(C)[C@H]3CCC12C (some centres not stated)	-	.	.	.	.	-
COc1ccccc1/C=C/CN1CCC(Oc2ccc(C(=O)N3CCCC3)cc2)CC1	-	47.1	-	-	-	-
CCCn1c(NCc2ccco2)nc2ccccc21	-	-	-	-	-	-
O=C(Nc1cccc(NC(=O)c2ccc(Cl)cc2Cl)c1)c1cccnc1	-	-	-	-	-	-
COc1cccc(-c2cccc(NC(=O)C3CCN(Cc4ccc(C)o4)CC3)c2)c1	-	-	-	-	-	-
SMILES	D2 PAM-1	D2 antag	D2 ag-1	Anesthetic bind	D2 PAM-2	D2 ag-2
CCN(CC)CCOc1c(C)cccc1Cl	-	62	-	-	-	-
COc1ccc(-c2nnc(NC(=O)CSc3ccccc3)s2)cc1OC	-	-	-	-	-	-
Cc1cc(C(=O)N2CCc3ccccc32)n(-c2ccccc2)n1	-	37	-	-	-	-
O=C(Cn1nnc(-c2ccccc2NC(=O)c2ccccc2F)n1)NCc1ccco1	-	32.5	-	-	-	-
Cc1ccccc1Cn1cnc2c(NS(C)(=O)=O)c(C)c(C)cc21	-	35	-	-	-	-
COc1cccc(NC(=O)C2CCN(S(=O)(=O)c3ccc(N4CCCC4=O)cc3)CC2)c1	-	.	.	.	.	-
CN(C)CCCN1c2ccccc2Sc2ccccc21	-	.	.	-	.	-
CCOc1cccc(CN2CCCC(N3CCc4ccccc4C3)C2)c1O (configuration not stated)	-	-	-	-	-	-
CC1CCCC(C)N1C(=O)Cn1cc(/C=C2/C(=O)Nc3ccccc32)c2ccccc21 (configuration not stated)	-	32	-	?	-	-
O=C(Nc1ccon1)Nc1ccc(F)cc1F	-	31	-	-	-	-
Cc1ccc(C(=O)NNS(=O)(=O)c2ccccc2[N+](=O)[O-])cc1	-	-	-	-	-	-
CCOc1ccc(N(CC(=O)Nc2cc(C)cc(C)c2)S(C)(=O)=O)cc1	-	40.8	-	-	-	-
COc1ccccc1C1CCN(Cc2ccc(Cl)c(Cl)c2)CC1	-	84	-	-	-	-
O=c1oc(-c2ccc(O)c(O)c2)cc2cc(O)cc(O)c12	51	.	.	.	.	?
Cc1cccn2c(=O)c(/C=C(\C#N)S(=O)(=O)c3ccccc3)c(N3CCN(c4ccccc4)CC3)nc12	-	-	-	-	-	-
O=S(=O)(c1ccccc1)C1CON(Cc2ccccc2)C1c1ccccc1 (configuration not stated)	-	-	-	-	-	-
Clc1ccc(-c2csc(N/N=C/c3ccc4c(c3)OCO4)n2)cc1	-	35	-	-	-	-
CCN1CCCC1CNC(=O)c1ccc(Sc2ccc(F)cc2)c([N+](=O)[O-])c1 (configuration not stated)	-	35	-	-	-	-
Cc1cc(NC(=O)Cn2nnc3sc4c(c3c2=O)CCC(C(C)(C)C)C4)no1 (configuration not stated)	-	-	-	13µM	-	-
NC(=O)CN1CCN(c2ccccc2F)CC1	-	-	-	-	-	-
COc1ccc(OCC(=O)Nc2ccc3c(c2)nc(CN2CCCC2)n3C)cc1	-	45	-	-	-	-
COC(=O)c1cc(NC(=O)c2cccc(Cl)c2)c(=O)oc1/C=C/Nc1cc(C)cc(C)c1	.	-	41	-	-	.
CC(=O)Nc1cccc(OCC(=O)NS(=O)(=O)c2ccc(C)cc2)c1	-	-	-	-	-	-
N#CCC1c2ccccc2CCN1C(=O)Nc1cccc(C(F)(F)F)c1 (configuration not stated)	-	-	-	?	-	-
Cc1ccc(C(=O)O/N=C/c2c(N3CCOCC3)n(C)c3ccccc23)cc1	85.2	-	-	-	-	?

Screens from PubChem.
